# Hits are enriched below; roughly 2.7% of the tested compounds scored in any of these assays.
# NadD block: inhibitors of S. aureus NadD, primary screen, biochemical, colorimetric, uHTS. Nicotinate-nucleotide adenylyltransferase NadD (Staphylococcus aureus N315). inhibition, % at 20 µM. purified NadD enzyme, colorimetric absorbance read-out. AID 602399, 2012. 360,000 tested, 0.78% active; in the data active = inhibition above about 26%
# TAG inh: inhibitors of triacylglycerol accumulation, primary screen, cell-based, uHTS, fluorescence, H9c2. AID 651582, 2012. H9c2 cells, Nile Red lipid (TAG) fluorescence; cells loaded with 200 µM oleic acid. inhibition, % at 12.5 µM. 230,000 tested, 0.66% active;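 active = pattern-corrected inhibition of lipid staining of at least 50% with the nuclear-stain viability signal not falling by more than 50%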
# MPTP inh: mitochondrial permeability transition pore inhibitors, primary screen, biochemical, isolated mouse mitochondria, absorbance; 360,000 tested, 1.4% active; inhibition, % at 10 µM; Ca2+ swelling absorbance, 30 min; AID 602449, 2012;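 active = inhibition of 50% or more, scaled per plate between neutral and stimulator controls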
# aDG glyco up: activators of alpha-DG glycosylation, primary screen, uHTS, Pro5-aDG cells, AlphaScreen; AID 624168, 2012; alpha-DG glycosylation AlphaScreen (IIH6); 0% Pro5, 100% B10-LARGE cell signal; activation, % at 10 µM; 360,000 tested, 0.22% active;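 active = activation of at least 8% versus controls, or a plate z-score of at least 8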;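 also: Pro5 are CHO cells carrying HIG-tagged alpha-DG that lacks glycosylation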
# MPTP counter: fluorescence retest of MPTP screen hits in isolated mitochondria, single concentration; shares compounds with MPTP inh; membrane potential, Rhodamine 123 fluorescence; inhibition, % at 10 µM; 5,000 tested, 78% active; in the data active = inhibition above about 22%
# MPTP abs DR: mitochondrial permeability transition pore inhibitors, dose response, biochemical, absorbance, uHTS hits | isolated mitochondria swelling | AID 651561, 2012 | shares compounds with MPTP inh | 780 tested, 58% active | IC50, µM; in the data active = IC50 below about 20 µM
# MPTP counter DR: fluorescent counter-screen in isolated mitochondria, dose response, counter-screen for MPTP inhibitor project, biochemical, fluorescence, uHTS hits; shares compounds with MPTP inh; IC50, µM; AID 651564, 2012; 780 tested, 49% active; isolated mitochondria counterscreen, fluorescence read-out; in the data active = IC50 below about 80 µM
# Numbers stand for hits; . = inactive; / = no result given.
SMILES,NadD block,TAG inh,MPTP inh,aDG glyco up,MPTP counter,others
CC(=O)c1ccc(S(=O)(=O)Nc2ccc(C(=O)N(C)CC(=O)Nc3cccc(C)c3C)cc2)cc1,.,.,.,.,/,
CCN1C(=O)c2cccc3c(NS(=O)(=O)c4ccc(NC(C)=O)cc4)ccc1c23,.,/,.,.,/,
Cc1cc(OC(=O)c2ccccc2Br)c([N+](=O)[O-])c(=O)[nH]1,.,.,.,.,/,
O=C(N/N=C/c1cc(Cl)cc([N+](=O)[O-])c1O)c1ccccc1NS(=O)(=O)c1cccs1,.,.,84,.,26,
COc1ccc(C(=O)Nc2cccc([N+](=O)[O-])c2)cc1Br,.,.,.,.,/,
O=C(NNc1nc2ccc(F)cc2s1)c1cccc(F)c1,.,.,92.2,.,75.6,
COc1ccc(NC(=S)NC(NC(=O)c2ccc(Cl)cc2Cl)C(Cl)(Cl)Cl)c([N+](=O)[O-])c1 (configuration not stated),.,/,86.6,.,53.8,
O=C(NNS(=O)(=O)c1ccc(F)cc1F)C1Cc2c(ccc3ccccc23)O1 (configuration not stated),.,.,73.0,.,51.9,
CC(C)(C)OC(=O)NCCCCCc1nnc(SCC(=O)Nc2cccc(Cl)c2)o1,.,/,74.5,.,56.6,
COc1ccc(C(CNC(=O)CCNS(=O)(=O)c2ccccc2)N2CCOCC2)cc1 (configuration not stated),.,.,.,.,/,
CCC1CCCCN1C(=O)c1cc(COc2ccc3ncccc3c2)on1 (configuration not stated),.,.,104,7.6,81,
Cc1ccccc1NC(=O)c1ccc(CN2CCC(Cc3ccccc3)CC2)cc1,.,/,56,.,.,MPTP abs DR=12;MPTP counter DR=36
CCCSc1nnc(NC(=O)Nc2ccc(F)cc2)s1,.,.,85.8,.,98.5,
CC(C)(C)c1ccc(N/N=C(\C#N)S(=O)(=O)C(C)(C)C)cc1,.,.,86.3,.,86.4,
O=C(NCc1cccnc1)Nc1cc(Cl)cc(Cl)c1,.,/,85,.,86,
COc1ccccc1N1CCN(Cc2cnc3ccc(Cl)cn23)CC1,.,/,.,.,/,
O=C(Nc1ccccc1)Nc1nnc(-c2ccccc2)s1,.,.,.,.,/,
COc1ccc(NC(=S)NC(NC(=O)c2ccccc2Cl)C(Cl)(Cl)Cl)c([N+](=O)[O-])c1 (configuration not stated),.,/,66.0,.,66.1,
C[C@H](CO)N1C[C@H](C)[C@@H](CN(C)C(=O)NC2CCCCC2)Oc2ccc(NS(=O)(=O)c3cn(C)cn3)cc2C1=O,.,.,.,.,/,
Cn1c(=O)c2c([nH]c(OCc3ccc(Cl)cc3Cl)[n+]2Cc2ccc(F)cc2)n(C)c1=O,.,.,50,.,.,MPTP abs DR=.;MPTP counter DR=.
Cc1ccc(S(=O)(=O)N2CCOCC2)cc1C(=O)N1CCN(c2ccc(C(F)(F)F)cn2)CC1,.,.,.,.,/,
Cc1cc(C)cc(CC(Cc2nc3ccccc3[nH]2)c2nc3ccccc3[nH]2)c1 (configuration not stated),.,.,96.3,.,108.4,
CCOC(=O)c1c(NC(=O)c2ccc(S(=O)(=O)N3CCOCC3)cc2)sc2c1CCN(C)C2,.,/,.,.,/,
CC(C)(C)c1ccc(OCc2ccc(C(=O)N/N=C3\CC4CC=CC34)cc2)cc1 (configuration not stated),.,/,54.7,.,.,MPTP abs DR=.;MPTP counter DR=25.3
CCCCCn1cnnc1SCC(=O)c1c(N)n(C2CC2)c(=O)[nH]c1=O,.,.,.,.,/,
SMILES,NadD block,TAG inh,MPTP inh,aDG glyco up,MPTP counter,others
FC(F)Oc1ccc(NC(=S)NCC2COc3ccccc3O2)cc1 (configuration not stated),.,/,85,.,98,
c1ccc(Nc2nc(-c3ccccn3)cs2)cc1,.,.,.,.,/,
C#CCOCCOCCOCCNc1nc(N2CCN(C(=O)[C@H]([C@@H](C)CC)n3cc([C@@H](N)CC(C)C)nn3)CC2)nc(N2CCN(C(=O)[C@H](CCCCN)n3cc([C@@H](N)C(C)CC)nn3)CC2)n1 (some centres not stated),.,/,76,.,.,MPTP abs DR=2.4;MPTP counter DR=.
CN(c1cccc(NC(=O)Nc2cccc(Cl)c2)c1)S(C)(=O)=O,.,.,.,.,/,
COC(=O)c1cccc(NS(=O)(=O)c2ccc(OC)c(OC)c2)c1C,.,/,56,.,21,
COc1ccc(/C=N/Nc2snc(SC)c2C#N)cc1OC,.,.,.,.,/,
O=C(NCc1cccnc1)Nc1cccc(Cl)c1,.,/,.,.,/,
Cc1ccc(C(=O)Nc2ccc(Br)c(C(F)(F)F)c2)cc1,.,/,94,.,83,
CCCSc1nnc(NC(=O)Nc2ccccc2)s1,.,/,90.2,.,78.0,
Cc1[nH]n(C(N)=S)c(=O)c1N=Nc1cccc([N+](=O)[O-])c1C,.,.,.,.,/,
COc1ccc(/C=C/c2nc(-c3ccccc3O)n[nH]2)cc1,.,/,55.9,.,45.7,
O=C(Nc1ccccc1)Nc1nnc(/C=C/c2ccccc2Cl)s1,.,/,86.0,.,43.0,
Cc1csc(=O)n1CCC(=O)OCC(=O)N(C)c1c(N)n(Cc2ccccc2)c(=O)[nH]c1=O,.,.,.,.,/,
CN1C(=O)[C@@](O)(CC(=O)c2ccccc2)c2cc(Br)ccc21,/,/,.,.,/,
Cc1ccc(CN2CCC[C@]3(N[C@H](c4ccc(C(F)(F)F)cc4)[C@@H]4C(=O)N(Cc5ccccc5)C(=O)[C@@H]43)C2=O)cc1,.,.,.,.,/,
O=C(NCc1csc(-c2cccs2)n1)Nc1cccc(Cl)c1,.,.,76,.,82,
COc1ccc(C(=O)N2CCN(c3ccc([N+](=O)[O-])c(NCCc4ccc(OC)c(OC)c4)c3)CC2)cc1,.,/,85,.,.,MPTP abs DR=6;MPTP counter DR=<2.5
Nc1nnc(CC(=O)N/N=C/c2cc([N+](=O)[O-])cc(Br)c2O)s1,.,/,53,.,.,
O=S(=O)(c1ccc(NC(=S)Nc2ccc(OC(F)F)cc2)cc1)N1CCOCC1,.,/,98,.,90,
[N-]=[N+]=NC(c1ccccc1)C(NC(=O)c1cc(C(F)(F)F)cc(C(F)(F)F)c1)c1ccccc1 (configuration not stated),.,/,68,.,103,
Cc1ccc2nc(N(CCCN(C)C)C(=O)COc3ccc(Cl)cc3)sc2c1,.,.,55.7,.,.,MPTP abs DR=4.23;MPTP counter DR=77.9
COc1ccc(C(=O)N2CCCC(CNC(=O)c3ccccc3Cl)C2)o1 (configuration not stated),.,/,.,.,/,
c1ccc(CNc2nc(-c3ccccc3)nc3ccccc23)cc1,.,/,.,.,/,
COc1ccc(NC(=S)Nc2cccc([N+](=O)[O-])c2)cc1,.,.,85,.,87,
CCN(CC)C(=O)Cn1cc(S(=O)(=O)CC(=O)Nc2ccc(C(N)=O)cc2)c2ccccc21,.,.,.,.,/,
O=C(NC(Cc1ccccc1)c1nc2ccccc2[nH]1)c1ccc(Cl)c([N+](=O)[O-])c1 (configuration not stated),.,.,93,.,91,
O=C(CSc1nnc(CNC(=O)c2cccs2)o1)Nc1ccc(Br)cc1,.,/,.,.,/,
O=C(Nc1cccc(Cl)c1)Nc1ccc2c(c1)C(=O)OC2,.,/,80.5,.,85.2,
